Measured values reported in PubChem BioAssay.
For some assays here: Entries with a potency or affinity are not part of this list. The source made the active and inactive calls. Unless noted, no rule for the calls is given here.

What was measured:
[1] = antimalarial activity against Dd2 strain (AID 2302;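 active = growth inhibition above 50% at the single 2 µM test dose, taken to imply half-maximal potency below 2 µM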;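 also: 0% = DMSO untreated growth and 100% = chloroquine plus artemisinin killed control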); settings: P. falciparum Dd2 in RBCs, LDH growth readout, 72 h; at 2 µM; stronger effect = higher value
[2] = human hepatoma cell viability loss – ATP luminescence, cytotoxicity control for P. falciparum antimalarial project, primary screen (AID 2303;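 active = inhibition above 50%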;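 also: 0% = DMSO wells and 100% = digitonin-killed cells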); settings: HepG2 viability, 24-48 h, at 10 µM, stronger effect = higher value
[3] = target: L-lactate dehydrogenase (Plasmodium falciparum (isolate CDC / Honduras)) (UniProt Q27743); assay: PfLDH activity inhibition – cell lysate, 3D7 strain, counter-screen for P. falciparum growth inhibition project (AID 2304);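 also: 0% = vehicle and 100% = reference inhibitor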; settings: P. falciparum 3D7 crude extract, LDH APAD/NBT absorbance; at 2 µM; stronger effect = higher value
[4] = inhibition of 3D7 malaria parasite growth – strain 3D7 (AID 2306);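 also: 0% = DMSO wells and 100% = chloroquine plus artemisinin control wells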; settings: P. falciparum 3D7 erythrocytic growth, LDH absorbance, 72 h; at 2 µM; stronger effect = higher value
[5] = target: Calcium-dependent protein kinase 1 (Plasmodium falciparum (isolate 3D7)) (UniProt P62344); assay: PfCDPK1 kinase inhibitors, biochemical, TCAMS library (AID 1159585; cut-off not given, nearly all actives have IC50 up to about 0.98 µM;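 also: inhibitors leave more ATP so luminescence rises with inhibition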); settings: recombinant PfCDPK1, Kinase-Glo ATP depletion luminescence
[6] = target: Plasmodium falciparum protein kinase 6 (PK6, PF3D7_1337100) (UniProt Q8IDW1); assay: PfPK6 kinase inhibitors, biochemical, TCAMS library (AID 1159586); settings: recombinant PfPK6, Kinase-Glo ATP depletion luminescence
[7] = target: Protein kinase 7 (PK7), Plasmodium falciparum 3D7 (PF3D7_0213400) (UniProt Q7YTF7); assay: inhibition of Plasmodium PK7 catalytic activity – biochemical, TCAMS antimalarial set, Kinase-Glo luminescence (AID 1159587); settings: recombinant PfPK7, Kinase-Glo ATP depletion luminescence
[8] = target: Calcium-dependent protein kinase 4 (Plasmodium falciparum (isolate 3D7)) (UniProt Q8IBS5); assay: PfCDPK4 kinase inhibitors, biochemical, TCAMS library (AID 1159588; cut-off not given, nearly all actives have IC50 up to about 0.91 µM); settings: recombinant PfCDPK4, Kinase-Glo ATP depletion luminescence
Calcium-dependent protein kinase 4 (Plasmodium falciparum (isolate 3D7)), sequence (Q8IBS5 whole entry, looked up): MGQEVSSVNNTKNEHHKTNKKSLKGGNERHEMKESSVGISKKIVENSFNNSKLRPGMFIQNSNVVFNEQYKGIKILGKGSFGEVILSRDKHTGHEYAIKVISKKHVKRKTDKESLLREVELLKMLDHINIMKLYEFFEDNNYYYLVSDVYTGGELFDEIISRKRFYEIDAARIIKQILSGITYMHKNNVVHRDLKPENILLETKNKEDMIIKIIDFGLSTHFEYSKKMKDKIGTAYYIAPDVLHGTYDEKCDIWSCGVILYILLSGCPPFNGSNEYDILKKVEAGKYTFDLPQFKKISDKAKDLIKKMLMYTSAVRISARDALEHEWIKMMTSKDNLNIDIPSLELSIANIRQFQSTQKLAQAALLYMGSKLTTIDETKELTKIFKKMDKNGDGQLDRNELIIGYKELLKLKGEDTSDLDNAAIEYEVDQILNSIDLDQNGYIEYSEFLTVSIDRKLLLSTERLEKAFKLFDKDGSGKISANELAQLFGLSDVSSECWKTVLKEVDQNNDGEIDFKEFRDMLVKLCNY

Calcium-dependent protein kinase 1 (Plasmodium falciparum (isolate 3D7)), sequence (P62344 whole entry, looked up): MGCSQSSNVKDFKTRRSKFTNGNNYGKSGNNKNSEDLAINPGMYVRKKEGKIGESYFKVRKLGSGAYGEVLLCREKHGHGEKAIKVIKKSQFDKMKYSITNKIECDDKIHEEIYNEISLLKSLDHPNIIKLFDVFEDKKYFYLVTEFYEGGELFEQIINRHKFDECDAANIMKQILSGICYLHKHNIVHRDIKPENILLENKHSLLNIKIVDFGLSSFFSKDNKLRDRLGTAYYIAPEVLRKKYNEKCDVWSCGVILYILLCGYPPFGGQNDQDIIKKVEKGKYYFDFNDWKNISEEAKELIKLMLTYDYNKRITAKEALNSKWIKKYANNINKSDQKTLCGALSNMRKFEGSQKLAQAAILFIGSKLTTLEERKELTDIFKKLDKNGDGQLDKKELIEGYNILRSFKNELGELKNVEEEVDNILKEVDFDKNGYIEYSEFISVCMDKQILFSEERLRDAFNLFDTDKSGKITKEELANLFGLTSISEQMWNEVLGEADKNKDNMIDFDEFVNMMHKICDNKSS
Protein kinase 7 (PK7), Plasmodium falciparum 3D7 (PF3D7_0213400), sequence (Q7YTF7 1-343): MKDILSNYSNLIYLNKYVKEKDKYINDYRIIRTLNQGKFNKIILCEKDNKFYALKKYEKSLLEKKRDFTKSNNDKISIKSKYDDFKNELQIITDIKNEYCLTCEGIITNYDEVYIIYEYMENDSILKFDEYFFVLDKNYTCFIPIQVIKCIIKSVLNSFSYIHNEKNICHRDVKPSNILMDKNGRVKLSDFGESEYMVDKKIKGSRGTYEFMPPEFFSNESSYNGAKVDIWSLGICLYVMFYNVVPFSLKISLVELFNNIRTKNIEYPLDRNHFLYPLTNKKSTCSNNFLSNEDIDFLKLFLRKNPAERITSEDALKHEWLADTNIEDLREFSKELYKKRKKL
Plasmodium falciparum protein kinase 6 (PK6, PF3D7_1337100), sequence (Q8IDW1 1-305): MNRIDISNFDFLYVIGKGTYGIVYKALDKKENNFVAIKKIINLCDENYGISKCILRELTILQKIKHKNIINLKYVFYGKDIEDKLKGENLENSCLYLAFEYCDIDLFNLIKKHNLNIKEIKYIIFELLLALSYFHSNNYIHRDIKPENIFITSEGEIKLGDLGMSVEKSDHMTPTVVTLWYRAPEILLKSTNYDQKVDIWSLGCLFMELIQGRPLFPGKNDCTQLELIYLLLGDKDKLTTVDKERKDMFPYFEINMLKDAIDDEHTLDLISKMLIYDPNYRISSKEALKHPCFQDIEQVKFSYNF
L-lactate dehydrogenase (Plasmodium falciparum (isolate CDC / Honduras)), sequence (Q27743 whole entry, looked up): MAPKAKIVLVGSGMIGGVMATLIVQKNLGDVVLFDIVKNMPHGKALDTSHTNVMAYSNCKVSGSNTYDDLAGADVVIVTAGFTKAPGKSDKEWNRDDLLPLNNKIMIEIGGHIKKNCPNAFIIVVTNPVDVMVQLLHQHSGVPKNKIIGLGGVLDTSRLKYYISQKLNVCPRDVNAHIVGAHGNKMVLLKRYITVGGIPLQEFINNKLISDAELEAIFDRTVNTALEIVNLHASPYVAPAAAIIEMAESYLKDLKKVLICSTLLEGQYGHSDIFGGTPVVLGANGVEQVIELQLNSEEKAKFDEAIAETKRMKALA

CNC(=O)c1cnc(Nc2ccc(OCC(O)CN(C)C)cc2)nc1Nc1cccc([N+](=O)[O-])c1 (stereo not given)
inactive: inhibition [3] -1% | outcome [5] | outcome [6] | outcome [7] | outcome [8]
active: growth inhibition [1] 94% | inhibition [2] 52% | growth inhibition [4] 100%

CNc1nc(NN=Cc2ccccc2Cl)nc(Nc2cccc(C(F)(F)F)c2)n1
inactive: growth inhibition [1] -9% | inhibition [2] 12% | inhibition [3] 0% | outcome [5] | outcome [6] | outcome [7] | outcome [8]
active: growth inhibition [4] 84%

Cc1ccc(O)c(-c2cc(C(=O)Nc3ccc(S(=O)(=O)N4CCCC(C)C4)cc3)[nH]n2)c1 (stereo not given)
active: growth inhibition [1] 97% | growth inhibition [4] 96%
inactive: inhibition [2] 27% | inhibition [3] -2% | outcome [5] | outcome [6] | outcome [7] | outcome [8]

CN(C)Cc1cccc(-c2ccc(NC(=O)c3ccc4c(=O)n(C5CCCCC5)cnc4c3)cc2)c1
inactive: inhibition [3] -3% | outcome [5] | outcome [6] | outcome [7] | outcome [8]
active: growth inhibition [1] 53% | inhibition [2] 92% | growth inhibition [4] 96%

CCC(C)CN1CCCN(c2ccc(NC(=O)c3cccs3)cc2)CC1 (stereo not given)
inactive: inhibition [2] 4% | inhibition [3] -2% | outcome [5] | outcome [6] | outcome [7] | outcome [8]
active: growth inhibition [1] 95% | growth inhibition [4] 91%

COc1cc(CNCCCCCCNCc2cc(OC)cc3ccccc23)c2ccccc2c1
inactive: inhibition [3] -5% | outcome [5] | outcome [6] | outcome [7] | outcome [8]
active: growth inhibition [1] 94% | inhibition [2] 57% | growth inhibition [4] 100%

Cc1ccc(NC(=O)Nc2ccc(Cl)c(C(F)(F)F)c2)cc1-c1ccc(C(=O)NCCN2CCOCC2)cc1
active: inhibition [2] 52% | growth inhibition [4] 98%
inactive: growth inhibition [1] 31% | inhibition [3] 0% | outcome [5] | outcome [6] | outcome [7] | outcome [8]

Cc1cccc(CNc2nc(C)cc(NCCC(=O)NCc3cccc(F)c3)n2)c1
inactive: growth inhibition [1] 13% | inhibition [2] 23% | inhibition [3] -1% | outcome [5] | outcome [6] | outcome [7] | outcome [8]
active: growth inhibition [4] 84%

CCCN(Cc1nnc(-c2cccs2)o1)C(=O)CSc1nnnn1-c1ccc(C)c(C)c1
inactive: inhibition [2] -7% | inhibition [3] 0% | outcome [5] | outcome [6] | outcome [7] | outcome [8]
active: growth inhibition [1] 80% | growth inhibition [4] 96%

N#Cc1ccc(CN2CCCN(Cc3cccc(NC(=O)c4ccc(-c5ccccc5)cc4)c3)CC2)cc1
active: growth inhibition [4] 88%
inactive: growth inhibition [1] 12% | inhibition [2] 33% | inhibition [3] 0% | outcome [5] | outcome [6] | outcome [7] | outcome [8]

Cc1cccc2[nH]c(-c3ccc(-c4cccc(NC(=O)Cc5cnc[nH]5)c4)cc3)nc12
active: growth inhibition [4] 98%
inactive: growth inhibition [1] 21% | inhibition [2] 13% | inhibition [3] -4% | outcome [5] | outcome [6] | outcome [7] | outcome [8]

CN1CCC(N(Cc2ccc(-c3cnc(NCc4ccccc4)nc3)cc2)S(=O)(=O)c2ccccc2)CC1
active: growth inhibition [4] 102%
inactive: growth inhibition [1] 10% | inhibition [2] 48% | inhibition [3] 1% | outcome [5] | outcome [6] | outcome [7] | outcome [8]

CC(=O)Nc1cc(C(=O)Nc2cccc(-c3csc(-c4nc5ccccc5[nH]4)c3)c2)ccc1C
active: growth inhibition [1] 66% | growth inhibition [4] 94%
inactive: inhibition [2] 31% | inhibition [3] 3% | outcome [5] | outcome [6] | outcome [7] | outcome [8]

CC(C)[C@H](NC(=O)NC1CCC(CCN2[C@@H]3CC[C@H]2CC(OC(=O)C(CO)c2ccccc2)C3)CC1)C(O)(c1ccccc1)c1ccccc1 (stereo not given in full)
active: growth inhibition [4] 90%
inactive: growth inhibition [1] 4% | inhibition [2] 17% | inhibition [3] 1% | outcome [5] | outcome [6] | outcome [7] | outcome [8]

COc1ccc2ncc(F)c([C@@H](O)CN3CCC(NCc4cc5c(cn4)OCCO5)CC3)c2c1
inactive: inhibition [2] -4% | inhibition [3] -7% | outcome [5] | outcome [6] | outcome [7] | outcome [8]
active: growth inhibition [1] 98% | growth inhibition [4] 100%

Clc1cc(Cl)c2c(c1)C(NCCCNc1nc3ccccc3[nH]1)CCO2 (stereo not given)
active: growth inhibition [4] 101%
inactive: growth inhibition [1] 31% | inhibition [2] 28% | inhibition [3] -4% | outcome [5] | outcome [6] | outcome [7] | outcome [8]

O=C(/C=C/c1ccc(Cl)c(Cl)c1)NCCCCCN1CCC(NC(=O)c2ccc3ccccc3c2)CC1
active: growth inhibition [4] 87%
inactive: growth inhibition [1] 20% | inhibition [2] 8% | inhibition [3] -2% | outcome [5] | outcome [6] | outcome [7] | outcome [8]

CC1(C)N=C(N)N=C(N)N1c1ccccc1
active: growth inhibition [4] 98%
inactive: growth inhibition [1] 1% | inhibition [2] 16% | inhibition [3] -4% | outcome [5] | outcome [6] | outcome [7] | outcome [8]

c1ccc2c(NCCCCCCNc3ccnc4ccccc34)ccnc2c1
inactive: growth inhibition [1] 12% | inhibition [2] 43% | inhibition [3] 5% | outcome [5] | outcome [6] | outcome [7] | outcome [8]
active: growth inhibition [4] 100%

COc1ccccc1-n1c(SCC(=O)c2ccc3c(c2)CC(=O)N3C)nnc1-c1cccs1
active: growth inhibition [1] 55% | growth inhibition [4] 95%
inactive: inhibition [2] 7% | inhibition [3] -3% | outcome [5] | outcome [6] | outcome [7] | outcome [8]

CSc1ccc(CN2CCC(NC(=O)c3ccc(-c4cccc(Cl)c4)s3)CC2)cc1
inactive: growth inhibition [1] 19% | inhibition [3] -2% | outcome [5] | outcome [6] | outcome [7] | outcome [8]
active: inhibition [2] 75% | growth inhibition [4] 86%

O=C(Nc1ccnc(N2C[C@H]3C[C@@H]2CN3Cc2cccc(O)c2)c1)c1ccc(F)cc1
inactive: growth inhibition [1] 0% | inhibition [2] 2% | inhibition [3] 4% | outcome [5] | outcome [6] | outcome [7] | outcome [8]
active: growth inhibition [4] 92%

CCCCN(CCCC)CCCCNc1c2ccccc2nc2ccccc12
active: growth inhibition [1] 100% | growth inhibition [4] 100%
inactive: inhibition [2] 36% | inhibition [3] 0% | outcome [5] | outcome [6] | outcome [7] | outcome [8]

CC1CCN(CC[C@H]2CCCN2S(=O)(=O)c2cccc(NC(=O)Nc3ccc(C(F)(F)F)cc3)c2)CC1
inactive: growth inhibition [1] 41% | inhibition [2] 12% | inhibition [3] 2% | outcome [5] | outcome [6] | outcome [7] | outcome [8]
active: growth inhibition [4] 100%

FC(F)(F)CNc1nc(Nc2ccc3ncccc3c2)nc2[nH]ccc12
inactive: inhibition [2] 37% | inhibition [3] 0% | outcome [5] | outcome [6] | outcome [7] | outcome [8]
active: growth inhibition [1] 83% | growth inhibition [4] 87%

COc1cccc(NC(=O)CSc2nc(-c3ccccc3Cl)ns2)c1
active: growth inhibition [1] 100% | growth inhibition [4] 99%
inactive: inhibition [2] 7% | inhibition [3] 2% | outcome [5] | outcome [6] | outcome [7] | outcome [8]

OCC1CCN(Cc2ccc(-c3ccc(-c4nc5ccc(F)cc5[nH]4)cc3)cc2)CC1
active: growth inhibition [1] 95% | growth inhibition [4] 100%
inactive: inhibition [2] 17% | inhibition [3] -1% | outcome [5] | outcome [6] | outcome [7] | outcome [8]

Cc1nnc2c(NC(=O)NC3CCCC3)cc3ccc(-c4cccc(CN5CCN(C)CC5)c4)cc3n12
active: growth inhibition [1] 68% | inhibition [2] 54% | growth inhibition [4] 91%
inactive: inhibition [3] 2% | outcome [5] | outcome [6] | outcome [7] | outcome [8]

Cc1[nH]c(C)c(Cc2ccc(Oc3ccc(OC(F)(F)F)cc3)cc2)c(=O)c1Br
inactive: inhibition [2] 29% | inhibition [3] -1% | outcome [5] | outcome [6] | outcome [7] | outcome [8]
active: growth inhibition [1] 87% | growth inhibition [4] 96%

COc1ccc(S(=O)(=O)NC2CCN(c3ccc(C(F)(F)F)cc3NC(=O)OCC(C)C)CC2)cc1
active: growth inhibition [4] 85%
inactive: growth inhibition [1] 13% | inhibition [2] 19% | inhibition [3] 3% | outcome [5] | outcome [6] | outcome [7] | outcome [8]

C[C@H](Cc1ccc(Oc2ccc(C[C@@H](C)NC[C@H](O)c3cccc(Cl)c3)cc2)cc1)NC[C@H](O)c1cccc(Cl)c1
active: growth inhibition [1] 96% | inhibition [2] 99% | growth inhibition [4] 100%
inactive: inhibition [3] -3% | outcome [5] | outcome [6] | outcome [7] | outcome [8]

CS(=O)(=O)c1ccc(CNCc2ccc(-c3cccc(-c4nc5ccc(C(F)(F)F)cc5[nH]4)c3)cc2)cc1
inactive: inhibition [3] 8% | outcome [5] | outcome [6] | outcome [7] | outcome [8]
active: growth inhibition [1] 100% | inhibition [2] 54% | growth inhibition [4] 102%

Cc1cccc2[nH]c(-c3cccc(-c4ccc(NC(=O)C(C)CN5CCOCC5)cc4)c3)nc12 (stereo not given)
active: growth inhibition [4] 93%
inactive: growth inhibition [1] 30% | inhibition [2] 7% | inhibition [3] 2% | outcome [5] | outcome [6] | outcome [7] | outcome [8]

CN(C)c1ccc(CN2CCC(CNC(=O)c3cc(-c4ccccc4F)cs3)C2)cc1 (stereo not given)
active: growth inhibition [4] 101%
inactive: growth inhibition [1] 33% | inhibition [2] 35% | inhibition [3] 2% | outcome [5] | outcome [6] | outcome [7] | outcome [8]

O=C(/C=C/c1ccc(Cl)c(Cl)c1)NCCCCCN1CCCC(C(=O)Nc2ccc(Cl)cc2)C1 (stereo not given)
inactive: growth inhibition [1] -3% | inhibition [2] 35% | inhibition [3] -3% | outcome [5] | outcome [6] | outcome [7] | outcome [8]
active: growth inhibition [4] 98%

O=C(Nc1cccc(CN2CCN(Cc3ccc(O)cc3)CC2)c1)c1cc2ccccc2s1
active: growth inhibition [4] 100%
inactive: growth inhibition [1] 26% | inhibition [2] 15% | inhibition [3] -4% | outcome [5] | outcome [6] | outcome [7] | outcome [8]

CN1CCN(CCNc2c3ccccc3nc3c2ccc2ccccc23)CC1
inactive: inhibition [3] -6% | outcome [5] | outcome [6] | outcome [7] | outcome [8]
active: growth inhibition [1] 66% | inhibition [2] 76% | growth inhibition [4] 101%

FC(F)(F)c1cc(Nc2ccc(Oc3ccccc3)cc2)c2cc(-c3ccncc3)ccc2n1
active: growth inhibition [1] 70% | growth inhibition [4] 102%
inactive: inhibition [2] -12% | inhibition [3] -2% | outcome [5] | outcome [6] | outcome [7] | outcome [8]

OC(CNCc1ccccc1OCc1ccccc1)c1cccc(Cl)c1 (stereo not given)
inactive: inhibition [2] -6% | inhibition [3] 7% | outcome [5] | outcome [6] | outcome [7] | outcome [8]
active: growth inhibition [1] 100% | growth inhibition [4] 100%

CCc1cc2c(=O)c(-c3nc(C)cs3)c(N)oc2c(CN2CCCCC2)c1O
inactive: inhibition [2] -2% | inhibition [3] 0% | outcome [5] | outcome [6] | outcome [7] | outcome [8]
active: growth inhibition [1] 97% | growth inhibition [4] 99%
